The record followed here is PubChem BioAssay (NCI).

The nature of the test: NCI Yeast Anticancer Drug Screen. Data for the mgt1 strain (AID 153). The settings on record: S. cerevisiae mgt1 mutant growth inhibition, stronger effect = higher value. How it is done:
Growth inhibition of yeast strains with defined genetic alterations is measured as a screen for potential anti-cancer activity. Selected strains with alterations in DNA damage repair or cell cycle control were exposed to compounds and growth inhibition was measured relative to vehicle treated controls. The strain used in this assay is mgt1

Structures are written as SMILES. About 79,000 compounds went through this panel and 15% of them were active in at least one assay; those are over-represented in the sample as a whole. Unmarked numbers belong to inactive results. Calls of active or inactive are those of the source. Cut-off read from the data, not from the text of the source: active = growth inhibition above about 70%; inactive = the rest.

In the case of `BrCC[P+](c1ccccc1)(c1ccccc1)c1ccccc1`, the growth inhibition was -61% (at 1.2 µM); -53% (at 3.7 µM); -7% (at 11.0 µM); 94% (active) (at 33.0 µM); 98% (active) (at 100.0 µM).
For `O=S(=O)(CCCl)c1ccccc1Cl`, in that order: 1%, 1%, 41%, 96% (active) and 98% (active).
As to `CCN(CC)CCN1C(=O)c2cccc3cc(OC)cc(c23)C1=O`, the growth inhibition was -10% (at 1.2 µM); -12% (at 3.7 µM); -10% (at 11.0 µM); -4% (at 33.0 µM); 1% (at 100.0 µM).
As for `O=[N+]([O-])/C=C/c1ccc2ccccc2c1`, the growth inhibition reads like this: (at 1.2 µM) -1%; (at 3.7 µM) 61%; (at 11.0 µM) 100% (active); (at 33.0 µM) 100% (active); (at 100.0 µM) 99% (active).
As to `COC(=O)C1=C(C)NC(C)=C(C(=O)OCCCN2CCC(c3ccccc3)(c3ccccc3)CC2)C1c1cccc([N+](=O)[O-])c1` (stereo not given), the growth inhibition reads like this: (at 1.2 µM) -5%; (at 3.7 µM) 22%; (at 11.0 µM) 98% (active); (at 33.0 µM) 98% (active); (at 100.0 µM) 93% (active).
For `O=C1C=CC(=O)c2c(O)c(Nc3ccc(OC(F)(F)F)cc3)c(Cl)c(O)c21`, the growth inhibition was 9% (at 1.2 µM); 16% (at 3.7 µM); 16% (at 11.0 µM); 50% (at 33.0 µM); 94% (active) (at 100.0 µM).
Regarding `COc1cc2ccc(/C=C\[N+](=O)[O-])cc2cc1OC`, the growth inhibition by setting is: (at 1.2 µM) -18%; (at 3.7 µM) -23%; (at 11.0 µM) 24%; (at 33.0 µM) 97% (active); (at 100.0 µM) 95% (active).
For `CC(/C=C/c1ccc(Cl)cc1)=N\NC(=S)NCC(C)C`, in that order: -6%, -2%, -4%, 8% and 35%.
